# Assay results published in publication PMC4336329 (PLoS ONE, 2015).
# Out of some 310,000 compounds screened, about 14,000 (4.5%) showed an effect of 50% or more. The effect is printed as a negative number. Shown is part of a subset that was picked to be rich in strong results.
# Target: human ether-à-go-go-related gene (hERG) potassium channel (human, UniProt Q12809)
# Assay: primary screen, population patch clamp on CHO cells stably expressing hERG; higher = less effect of the substance
# 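Further: peak tail current of the secondary pulse compared with the same well before compound.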
# Sequence of human ether-à-go-go-related gene (hERG) potassium channel (Q12809 whole entry, looked up): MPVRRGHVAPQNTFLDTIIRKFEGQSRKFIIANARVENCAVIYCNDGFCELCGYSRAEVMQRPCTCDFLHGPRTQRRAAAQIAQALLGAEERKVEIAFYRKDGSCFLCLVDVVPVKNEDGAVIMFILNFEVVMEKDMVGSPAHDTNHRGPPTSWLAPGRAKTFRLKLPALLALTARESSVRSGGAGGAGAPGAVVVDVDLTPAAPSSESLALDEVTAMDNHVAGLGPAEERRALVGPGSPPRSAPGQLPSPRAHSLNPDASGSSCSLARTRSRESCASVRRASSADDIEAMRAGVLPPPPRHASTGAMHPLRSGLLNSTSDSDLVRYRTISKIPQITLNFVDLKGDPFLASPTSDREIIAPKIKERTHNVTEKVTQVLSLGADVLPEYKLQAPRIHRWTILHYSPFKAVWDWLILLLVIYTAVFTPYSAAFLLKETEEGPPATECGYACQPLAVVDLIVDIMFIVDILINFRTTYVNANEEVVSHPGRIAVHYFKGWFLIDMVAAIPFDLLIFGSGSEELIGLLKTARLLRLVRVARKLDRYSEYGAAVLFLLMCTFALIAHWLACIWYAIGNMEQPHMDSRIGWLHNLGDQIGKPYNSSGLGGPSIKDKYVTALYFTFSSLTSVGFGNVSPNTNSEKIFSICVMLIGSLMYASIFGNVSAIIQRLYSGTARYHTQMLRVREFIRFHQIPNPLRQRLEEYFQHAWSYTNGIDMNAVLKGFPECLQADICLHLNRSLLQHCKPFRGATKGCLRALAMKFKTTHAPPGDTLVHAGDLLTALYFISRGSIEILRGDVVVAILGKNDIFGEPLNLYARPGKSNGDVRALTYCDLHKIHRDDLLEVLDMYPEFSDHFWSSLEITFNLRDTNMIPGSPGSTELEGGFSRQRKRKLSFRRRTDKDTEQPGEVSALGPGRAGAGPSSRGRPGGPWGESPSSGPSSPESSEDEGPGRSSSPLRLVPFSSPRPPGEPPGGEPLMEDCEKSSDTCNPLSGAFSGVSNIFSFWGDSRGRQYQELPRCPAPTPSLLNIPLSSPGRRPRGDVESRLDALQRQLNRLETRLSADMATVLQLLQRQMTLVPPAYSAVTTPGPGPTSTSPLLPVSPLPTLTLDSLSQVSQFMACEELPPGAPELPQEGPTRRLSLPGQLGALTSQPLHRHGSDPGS
row,Structure (SMILES),"hERG current change (%, negative = inhibition) at 10uM"
1,O=C(C1CCN(Cc2ccc(Cl)cc2)CC1)N1CCN(Cc2ccc3c(c2)OCO3)CC1,-66.6%
2,Cc1ccccc1CN1C(=O)[C@@H]2Cc3c([nH]c4ccccc34)C(C)(C)N2C1=O,19%
3,O=C(Cc1ccc(S(=O)(=O)N2CCCC2)s1)N1CCN(c2ccccc2)CC1,-28.4%
4,COC(=O)c1n[nH]n(-c2ccc(F)c(Cl)c2)c1=O,9.84%
5,Cc1ccc(-n2nc(C)c(/C=N/NC(=O)c3cccs3)c2Cl)cc1,5.12%
6,COc1ccc(CCNC(=O)/C=C/c2ccco2)cc1OC,0.593%
7,O=C(c1c[nH]c2ccc(S(=O)(=O)N3CCOCC3)cc2c1=O)N1CCC2(CC1)OCCO2,23.7%
8,COc1ccc(CN(C)C(=O)C23CC4CC(CC(C4)C2)C3)c(OC)c1,-25%
9,O=C(O)C1C(=O)NCC1c1ccccc1 (centres unmarked),10.6%
10,COCCN1C(=O)c2cc(C(=O)Nc3cccc(F)c3)ccc2C1Nc1cccc(F)c1 (centres unmarked),7.71%
11,N=c1c(C(=O)NC2CCCC2)cc2c(=O)n3ccccc3nc2n1C1CCCC1,-82.2%
12,CC(C)Oc1cccc(C(=O)Nc2ccc(N3CCN(S(C)(=O)=O)CC3)cc2)c1,-0.708%
13,Cc1nc2ccc(C(=O)N/N=C/c3ccccc3O)cc2[nH]1,9.25%
14,CCc1ccc2c(c1)C(c1cccs1)=NNC(c1cccnc1)=N2,-48.6%
15,COc1cc(NC(=O)C(c2ccccc2)c2ccccc2)c(C(=O)O)cc1OC,16.7%
16,S=C(NCCN1CCCCC1)Nc1ccccc1,0.941%
17,COc1ccccc1OCc1cc(C(=O)NCc2ccc(N3CCCC3=O)cc2)no1,13.4%
18,O=C(O)CN1CCN(Cc2ccccc2F)C1=O,24.7%
19,CC(=O)Nc1ccc(OCC(=O)NCc2ccccc2)cc1,19%
20,COC(=O)c1ccc(CN2CCCC(C(=O)c3ccccc3OC)C2)cc1 (centres unmarked),-43.1%
21,CCN(c1ccc(NC(=O)CSCc2c(C)noc2C)cc1)C(C)C,-7.72%
22,CC1(C)CC(=O)C=C(Nc2ccc3c(c2)CCC3)C1,-2.73%

row,Structure (SMILES),"hERG current change (%, negative = inhibition) at 10uM"
1,COc1ccc(N2CCN(CC(=O)Nc3ccccc3C(=O)NCc3ccccc3)CC2)cc1,-55.9%
2,CCOc1cc(/C=C2\C(=O)N(c3nc(-c4ccc(Br)cc4)cs3)N=C2c2ccccc2)ccc1O,4.44%
3,CCCCN(CC)CCCNC(=O)c1cc2c(-c3ccc(OC)c(OC)c3)nn(C)c2s1,-7.25%
4,CC/C=C/C(=O)N1CC2(CC(c3cccc(NC(=O)COc4ccc(Cl)cc4)c3)=NO2)C[C@H]1C(N)=O (some centres unmarked),-64.7%
5,N#CC1=C(N)Oc2n[nH]c(-c3ccccc3)c2C12C(=O)Nc1ccccc12 (centres unmarked),17.4%
6,Cc1sc2ncnc(N(C)Cc3cccs3)c2c1C,-53%
7,CC(=O)c1cccc(NC(=O)CN2CCN(Cc3ccccc3)CC2)c1.Cl,-10.9%
8,CCCC(=O)Nc1ccc2c(c1)nc(CN1CCN(C(=O)OCC)CC1)n2CC,9.54%
9,O=C1C=C(c2cccc(CO)c2)C[C@@H](c2ccc(Cl)cc2)C1,-54.5%
10,COc1ccccc1NC=C1C(=O)OC(C)(C)OC1=O,-24%
11,COC(=O)CN(c1ccc(Cl)cc1C)S(C)(=O)=O,13.9%
12,CCN(CC)CCN=Cc1c(O)n(CCC2=CCCCC2)c(=O)[nH]c1=O,-65.6%
13,O=C(COC(=O)c1ccc(O)cc1)NC1CCCC1,14%
14,Oc1ccc(-c2ccccc2)cc1CN1CCCCCC1,-52.1%
15,CN1CCN(CCCN(Cc2ccco2)C(=S)Nc2ccc(Cl)cc2)CC1,-69.6%
16,CN1C[C@H](CO)C[C@@H]2c3cccc4[nH]cc(c34)C[C@H]21,-7.36%
17,CC1CCN(C(=O)CN(c2ccccc2)S(=O)(=O)N(C)C)CC1,14.2%
18,CCOc1ccc(C(C(=O)NC(C)(C)C)N(CCOC)C(=O)CCC(=O)Nc2ccccn2)cc1 (centres unmarked),-5.95%
19,O=C(CSc1ccc2nnc(-c3ccccc3)n2n1)NCc1ccco1,-72.2%
20,CC(C)CC(NS(=O)(=O)c1cccc(C(=O)O)c1)C(=O)O (centres unmarked),44.6%
21,COc1ccc(O)c(CN2CCC(n3nccc3NC(=O)c3ccccc3Cl)CC2)c1,-40.6%
22,Clc1ccc(-c2nnc(SCc3ccon3)o2)c(Cl)c1,-33.9%

row,Structure (SMILES),"hERG current change (%, negative = inhibition) at 10uM"
1,COCc1cc(C)nc(OCC(=O)N/N=C/c2ccc(-c3cc([N+](=O)[O-])ccc3Cl)o2)c1C#N,18%
2,Cc1sc(NC(=O)CN(Cc2ccccc2)C(=O)C(C)C)c(C(N)=O)c1C,-0.293%
3,Cc1oc(-c2cccc(Cl)c2)nc1CN1CCC(C(=O)NCCCN2CC(C)CC(C)C2)CC1 (centres unmarked),-21.4%
4,CC(NC(=S)Nc1ccccc1Cl)C(c1cccs1)N1CCCC1 (centres unmarked),-10.2%
5,O=C(COC(=O)Cn1nc(-c2ccccc2)oc1=O)Nc1ccc(F)cc1,4.6%
6,CSc1nc(=S)n(-c2ccc([N+](=O)[O-])cc2)c(C)c1C(C)=O,-68.3%
7,O=C(Nc1nnc(Cc2ccc(Cl)cc2)s1)c1cccnc1,13.9%
8,Cn1c(=O)n(CCOc2ccc([N+](=O)[O-])cc2)c2ccccc21,-65.3%
9,O=C1NC(=O)N(c2ccccc2)C1=O,19.9%
10,COCCCn1c(C(=O)N2CC(C)OC(C)C2)cc2c(=O)n3ccccc3nc21 (centres unmarked),-9.36%
11,C=CCn1c(SCc2ccc(C(=O)OC)cc2)nnc1-c1sc(N)nc1C,-8.5%
12,Cc1c(C)c2c(OCC(=O)NCC(=O)NCC(=O)O)cc3c(c2oc1=O)CCC(C)(C)O3,15.2%
13,O=C1CC(c2cccc(Cl)c2)CC(O)=C1C=NC1CCCC1 (centres unmarked),-59.8%
14,CCN(CC)N=Nc1cccc(NC(C)=O)c1,0.363%
15,CC(=O)n1cc([C@H]2C=C(C(N)=O)O[C@@H](OCc3ccc(CO)cc3)C2)c2ccccc21,-16.8%
16,CC12CCC(=O)N1C(C(=O)Nc1cccc(S(=O)(=O)N3CCCCC3)c1)CS2 (centres unmarked),-43.9%
17,Cn1c(=O)c2c(nc(NC3CCCCC3)n2Cc2ccccc2)n(C)c1=O,14.2%
18,CSCC[C@H](NC(=O)N1CCn2c1nc1ccccc12)C(=O)NCc1ccc(C)cc1,-13.3%
19,CCCCC(OC(=O)c1ccco1)C(=O)NCc1ccc(C)cc1 (centres unmarked),-0.428%
20,CC1CCCCN1C(=S)NC(=O)c1cc(Br)ccc1Cl (centres unmarked),4.09%
21,Cc1nc(-c2cccnc2)sc1C(=O)Nc1ccc(Cl)cc1,-29.2%
22,Cc1cccc(-n2c(-c3ccccc3)c[nH]c2=S)c1C,14.6%

row,Structure (SMILES),"hERG current change (%, negative = inhibition) at 10uM"
1,CCn1c(NN=O)nc2ccccc21,15.6%
2,Cl.Nc1ccc2c(c1)oc1ccccc12,4.15%
3,Cc1cc(C)cc(NC(=O)CN2CCC(NC(=O)c3cccc(F)c3)CC2)c1,-39%
4,CCCNC(=O)c1cc(-c2ccccc2)c(N2CCCCC2)s1,14.2%
5,Cc1cccc(C(=O)Nc2nnc(Cc3c[nH]c4ccccc34)s2)c1,12.7%
6,CN1CCN(CC(=O)Nc2ccc(Cl)cc2C(=O)c2ccccc2)CC1,-77.2%
7,CCN(CC(=O)NCc1ccc(Cl)cc1)C(=O)CSCC(=O)Nc1ccc(C)cc1,-77.9%
8,CCN(CC)CCNCc1ccc(-c2ccc(Cl)cc2)o1.Cl,-72.8%
9,CC(C)(C)OC(=O)N1CCC(CC2CC(c3ccccc3)=NO2)(C(=O)NCc2ccccc2)CC1 (centres unmarked),-18.3%
10,CCc1ccc2ncc(C(=O)c3ccccc3)c(N3CCOCC3)c2c1,-45.7%
11,COc1ccc(-c2csc(N(CCCN3CCOCC3)C(=O)CCl)n2)cc1.Cl,3.28%
12,O=C(CCC1CCN(Cc2ccccc2Cl)CC1)NC1CC1,-23.2%
13,O=C(NC1CCCN(Cc2ccc(Cl)cc2)C1)c1cccc(N2CCCC2=O)c1 (centres unmarked),-14.8%
14,CN(CC(=O)Nc1ccc(Cl)c(Cl)c1)C(=O)/C=C/c1ccc(F)cc1,1.66%
15,CC1CCN(S(=O)(=O)c2cccc(C(=O)Nc3ccccc3)c2)CC1,-9.3%
16,COc1ccc(CCN(C)CCC(=O)Nc2cccc(C)c2)cc1OC.Cl,-65.8%
17,CN(CC(=O)Nc1ccc(N2CCOCC2)cc1)CC(=O)Nc1cccc(C#N)c1,-13.9%
18,CCN(CC)S(=O)(=O)c1ccc(-c2cn3cc(Cl)ccc3n2)cc1,2.07%
19,NS(=O)(=O)c1ccc(NC(=O)CSc2nnc(C3CC3)n2C2CC2)cc1,22%
20,CC(C)(C)C(=O)Nc1ccc(F)cc1[N+](=O)[O-],5.56%
